PMC4336329 (PLoS ONE, 2015)
Out of some 310,000 compounds screened, about 14,000 (4.5%) showed an effect of 50% or more. Effects have a minus sign here. The entries come from a sample that favours strong results as a whole.

biological target: human ether-à-go-go-related gene (hERG) potassium channel (human, UniProt Q12809); test: primary screen, population patch clamp on CHO cells stably expressing hERG; higher = less effect of the substance
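Note: peak tail current of the secondary pulse compared with the same well before compound.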

human ether-à-go-go-related gene (hERG) potassium channel, sequence (Q12809 whole entry, looked up): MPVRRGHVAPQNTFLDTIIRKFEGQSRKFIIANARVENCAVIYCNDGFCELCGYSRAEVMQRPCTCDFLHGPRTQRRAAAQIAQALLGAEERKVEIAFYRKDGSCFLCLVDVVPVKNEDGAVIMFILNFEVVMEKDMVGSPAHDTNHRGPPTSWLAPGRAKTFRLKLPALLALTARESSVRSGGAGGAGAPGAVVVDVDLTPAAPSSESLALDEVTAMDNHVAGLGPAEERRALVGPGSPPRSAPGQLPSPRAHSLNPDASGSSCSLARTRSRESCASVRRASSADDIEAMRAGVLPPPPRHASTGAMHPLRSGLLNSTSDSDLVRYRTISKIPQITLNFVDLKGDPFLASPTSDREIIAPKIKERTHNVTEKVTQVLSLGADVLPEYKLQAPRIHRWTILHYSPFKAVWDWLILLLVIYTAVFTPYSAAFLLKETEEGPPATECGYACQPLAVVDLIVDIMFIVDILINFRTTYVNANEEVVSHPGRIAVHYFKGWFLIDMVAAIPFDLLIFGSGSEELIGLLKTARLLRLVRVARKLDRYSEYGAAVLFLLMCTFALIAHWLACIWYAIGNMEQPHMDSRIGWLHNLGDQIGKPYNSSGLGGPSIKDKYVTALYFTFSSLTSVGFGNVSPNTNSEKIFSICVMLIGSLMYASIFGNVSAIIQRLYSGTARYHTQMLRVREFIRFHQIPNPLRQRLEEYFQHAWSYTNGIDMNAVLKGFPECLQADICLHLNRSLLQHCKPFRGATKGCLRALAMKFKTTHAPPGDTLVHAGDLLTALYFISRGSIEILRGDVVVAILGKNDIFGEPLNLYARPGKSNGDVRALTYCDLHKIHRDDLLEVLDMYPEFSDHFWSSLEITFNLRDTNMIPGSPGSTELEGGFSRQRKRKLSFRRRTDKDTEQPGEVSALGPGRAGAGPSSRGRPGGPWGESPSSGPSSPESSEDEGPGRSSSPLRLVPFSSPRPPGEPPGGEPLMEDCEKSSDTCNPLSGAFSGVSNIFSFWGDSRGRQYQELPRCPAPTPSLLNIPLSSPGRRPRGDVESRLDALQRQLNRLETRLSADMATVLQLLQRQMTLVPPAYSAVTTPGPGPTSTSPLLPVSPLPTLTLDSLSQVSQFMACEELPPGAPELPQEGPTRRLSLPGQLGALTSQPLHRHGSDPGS

Structure (SMILES) | hERG current change (%, negative = inhibition) at 10uM [%]
CCO.CCn1c(COc2ccc3c(c2)OCO3)nnc1SCC(=O)O | -0.394
COC(=O)c1cc(NS(=O)(=O)c2cccc(Cl)c2)ccc1N1CCOCC1 | 2.66
Cc1ccccc1C(=O)N1CCN=C1SCc1ccc([N+](=O)[O-])cc1 | -63.6
Cc1ccc(NC2=NCC(=O)N2Cc2ccc3c(c2)OCO3)cc1 | -5.93
OCCCCO | 13.7
CC(C(=O)NCc1ccc2c(c1)OCO2)N1c2cccc3cccc(c23)S1(=O)=O (stereo not shown) | -22.7
CCc1ccc(-c2nc(CN3CCC(C(=O)NCc4ccccc4OC)CC3)c(C)o2)cc1 | -68.4
COc1ccc(NC(=O)c2cc([N+](=O)[O-])ccc2N2CCCC2)cc1 | -1.73
CCOC(=O)/C=C(\C)Sc1cc(=O)oc2ccccc12 | -40.4
COc1cccc(C(=O)NCc2cccnc2)c1 | 1.54
Cc1ccc2nc(-c3cccnc3)oc2c1 | 5.22
CCOC(=O)C1=C(COC(=O)c2ccc([N+](=O)[O-])o2)NC(=O)NC1C (stereo not shown) | -7.36
O=C(NCc1cccnc1)c1sc2cc(Cl)ccc2c1Cl | -55.4
O=C(Nc1ccccn1)C(F)(F)C(F)(F)C(F)(F)C(F)(F)C(=O)Nc1ccccn1 | -18
Cc1ccc(-c2nc(CS(=O)CC(=O)NC3CCCC3)c(C)o2)cc1 (stereo not shown) | -13.3
c1ccc2sc(NC3=NCN(Cc4ccc5c(c4)OCO5)CN3)nc2c1 | 4.28
CCCC(=O)NC1CCCc2c1cnn2-c1ccc(C)c(C)c1 (stereo not shown) | -72
O=C(c1cc(COc2ccc(F)cc2Cl)on1)N1CCN(C2CCCCC2)C(=O)C1 | -67.9
COc1ccc(OCCn2cncn2)cc1 | 12.6
Cc1nc2cc(-c3ccc(Cl)cc3)nn2c(C)c1CCC(=O)NC(C)c1ccc2c(c1)OCCO2 (stereo not shown) | -23.8
CC(C)n1c(N2CCN(C(=O)Nc3ccc(Cl)cc3)CC2)nc2ccccc21 | -36.3
C=CCNC(=S)/N=C/c1c(O)[nH]c(=O)[nH]c1=O | -52.8
Cl.O=C(CN1CCCCCC1)Nc1ccc(Oc2ccccc2)cc1 | -78.6
O=C(O)c1ccccc1-c1ccccc1C(=O)Nc1ccc2c(c1)[nH]c(=O)c1ccccc12 | 24.5
COc1ccccc1CNC(=O)COC(=O)c1nc(Cl)ccc1Cl | -2.78
CS(=O)(=O)O.OC(CCN1CCCCC1)(c1ccccc1)c1ccccc1 | -36.2

Structure (SMILES) | hERG current change (%, negative = inhibition) at 10uM [%]
COCCNC(=O)Cn1nc(-c2ccc(Cl)cc2)c2ccccc2c1=O | 8.83
COc1ccc(-c2oc(NC(=O)c3ccc(C)cc3)c(C#N)c2-c2ccc(OC)cc2)cc1 | -11.6
Cc1cc(C(=O)N/N=C/c2c[nH]c3ccccc23)cs1 | -8.33
Cn1c(CNc2nc3ccccc3n2CCN2CCCCC2)nc2ccccc21 | -65
CN(C)c1ccc(-n2cccc2/C=C/[N+](=O)[O-])cc1 | 20.2
Cc1cc(C)nc(NS(=O)(=O)c2ccc(N)cc2)n1 | 12
CC(=O)Nc1nc(N)n(-c2ccccc2)n1 | 3.2
O=C(NCc1ccccn1)c1ccc(Cl)c(S(=O)(=O)N2CCCCC2)c1 | -10.1
CN1CCN(CCNC(=O)Nc2ccc(Cl)cc2)CC1 | -0.17
CCOc1ccc2nc(N3CCOCC3)nc(C)c2c1 | 3.2
CCOC(=O)C1(Cc2ccc(OC)cc2)CCN(C(=O)CCN2CCCC2=O)CC1 | -3.22
CC(C)[C@H](NC(=O)C1CC(=O)N(c2ccc(F)cc2)C1)C(=O)N1CCCCC1 (stereo partly shown) | 7.29
Cc1ccc(Cn2c(=O)n(-c3ccccc3)c(=O)c3ccc(C(=O)NCc4ccco4)cc32)cc1 | -10.1
CCOc1ccc(OCCC(=O)N(CC)CC(=O)NCc2ccc(Cl)cc2)cc1 | -60.5
OCCN1CCN(c2ncnc3c2sc2nc(N4CCOCC4)c4c(c23)CCC4)CC1 | -22.1
O=C(NCCCn1ccnc1)C1CCCN(S(=O)(=O)c2ccc(F)cc2)C1 (stereo not shown) | 10.7
CCOc1ccc(S(=O)(=O)Nc2ccc(C(=O)N3CC(C)OC(C)C3)cc2)cc1 (stereo not shown) | 0.557
O=C(c1cc(=O)[nH]c2ccccc12)N1CCN(c2ccccc2)CC1 | 2.12
CCOC(=O)/C(N=Nc1c(Br)cc(Br)cc1Br)=C(\C)O | 6.47
C=CCn1c(SCc2ccccc2)nnc1-c1cccnc1 | -20.5
CC(=O)Nc1ccc(C(=O)NCCN2CCOCC2)cc1 | 15.8
Br.Cc1nc(C)c(-c2csc(Nc3cccc(O)c3)n2)s1 | 6.25
CN(C)CCN(C(=O)CN1C(=O)c2ccccc2C1=O)c1nc2cc3c(cc2s1)OCO3.Cl | -57
O=c1c2ccccc2nnn1Cc1ccccc1 | 35.3
O=C(Nc1ccccn1)Nc1ccccc1Cl | 23.2
CCNC(=O)N1CCN(C(=O)NCC)CC1 | 15.7
